Laboratory results taken from PubChem BioAssay (Tox21).
Where “and” joins values, the source holds several entries; their conditions need not be identical. Equal entries are not always repeated. Unmarked numbers belong to inactive results. Records with an inconclusive call do not appear. A call without a number means that no potency is given here. Calls of active or inactive are those of the source. Unless noted, calls follow the shape of the dose curve; as a rule, active = well fitted curve in the direction sought with a large enough effect in the repeat runs; inconclusive = weak or mixed curves; inactive = flat fitted curve, though single readings scatter.

How the values were obtained:
[1] = qHTS assay to test for compound auto fluorescence at 535 nm (green) in HEK293 cells (AID 720680)
[2] = qHTS assay to test for compound auto fluorescence at 460 nm (blue) in HEK293 cell free culture (AID 720681)
How it was run: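 Blue fluorescence (Ex 405/Em 460 nm, triamterene-equivalent) was read immediately after pin transfer of compound or DMSO into medium (DMEM, 10% FBS) without cells.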

[3] = qHTS assay to test for compound auto fluorescence at 535 nm (green) in HEK293 cell free culture (AID 720682)
How it was run: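 Each library compound, or DMSO control, is added by pintool to medium alone, comprising DMEM and 10% FBS. Emission at 535 nm following 485 nm excitation is quantified against fluorescein.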

[4] = qHTS assay to test for compound auto fluorescence at 590 nm (red) in HEK293 cell free culture (AID 720683)
How it was run: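 Red-channel autofluorescence of compounds in culture medium (DMEM, 10% FBS), no cells, measured at 540/590 nm. Rose Bengal sodium is the reference fluorophore for equivalence.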

[5] = qHTS assay to test for compound auto fluorescence at 590 nm (red) in HepG2 cell free culture (AID 720684)
How it was run: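 Cell-free; medium MEM + 10% FBS; compound or DMSO added by pintool; read Ex 540/Em 590 nm; Rose Bengal sodium as red reference fluorophore.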

[6] = qHTS assay to test for compound auto fluorescence at 460 nm (blue) in HepG2 cell free culture (AID 720685)
How it was run: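 Cell-free plates of MEM plus 10% FBS received 23 nL compound or DMSO vehicle; blue-channel (405/460 nm) intensity scored against triamterene as reference fluorophore.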

[7] = qHTS assay to test for compound auto fluorescence at 535 nm (green) in HepG2 cell free culture (AID 720686)
[8] = qHTS assay to test for compound auto fluorescence at 460 nm (blue) in HepG2 cells (AID 720687)
How it was run: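 Blue-channel autofluorescence (Ex/Em 405/460 nm, triamterene-equivalent) was measured after 1 hr compound exposure at 37 C, 5% CO2. Cells were HepG2, plated overnight at 37 C in MEM plus 10% FBS.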

[9] = target: Glucocorticoid receptor (Homo sapiens) (UniProt P04150); assay: qHTS assay to identify small molecule agonists of the glucocorticoid receptor (GR) signaling pathway (AID 720691; active = well fitted activation curve with a large enough effect in the signal ratio in the repeat runs, not every such curve was filed as active; the % refers to the signal ratio)
Sequence of Glucocorticoid receptor (Homo sapiens) (P04150 whole entry, looked up): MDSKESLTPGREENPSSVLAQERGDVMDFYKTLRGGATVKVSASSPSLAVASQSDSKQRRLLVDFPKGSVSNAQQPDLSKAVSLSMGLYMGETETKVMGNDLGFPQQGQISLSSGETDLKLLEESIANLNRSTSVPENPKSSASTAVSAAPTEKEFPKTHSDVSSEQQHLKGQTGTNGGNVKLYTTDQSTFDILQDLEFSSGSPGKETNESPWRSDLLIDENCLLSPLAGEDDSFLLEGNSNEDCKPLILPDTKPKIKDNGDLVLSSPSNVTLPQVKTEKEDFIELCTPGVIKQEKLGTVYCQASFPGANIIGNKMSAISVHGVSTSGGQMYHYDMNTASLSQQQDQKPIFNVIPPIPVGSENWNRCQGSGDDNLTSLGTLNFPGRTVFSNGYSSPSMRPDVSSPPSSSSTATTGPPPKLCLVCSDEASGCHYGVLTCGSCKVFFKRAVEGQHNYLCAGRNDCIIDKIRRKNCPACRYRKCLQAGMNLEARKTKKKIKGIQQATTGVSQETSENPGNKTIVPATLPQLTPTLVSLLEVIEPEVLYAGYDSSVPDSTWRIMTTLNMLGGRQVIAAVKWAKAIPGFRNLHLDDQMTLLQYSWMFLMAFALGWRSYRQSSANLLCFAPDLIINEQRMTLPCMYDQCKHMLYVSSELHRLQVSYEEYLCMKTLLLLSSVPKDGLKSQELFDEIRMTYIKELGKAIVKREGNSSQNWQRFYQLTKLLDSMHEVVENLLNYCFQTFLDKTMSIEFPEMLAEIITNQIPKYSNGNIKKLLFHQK
How it was run: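 Cells: GR-bla HeLa, endogenous GR with stably integrated GRE-beta-lactamase reporter. Treatment 18 h, 37 C, compounds delivered in DMSO. Detection via LiveBLAzer B/G FRET substrate, 2 h RT, fluorescence intensity.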

[10] = target: Glucocorticoid receptor (Homo sapiens) (UniProt P04150); assay: qHTS assay to identify small molecule antagonists of the glucocorticoid receptor (GR) signaling pathway (AID 720692; active = well fitted inhibition curve with a large enough effect in the signal ratio in the repeat runs, not every such curve was filed as active; the % refers to the signal ratio; also: potency is read from the fitted curve at half-maximal effect)
How it was run: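 Quantitative HTS in antagonist format: HeLa cells expressing endogenous GR and a stably integrated GRE-bla reporter, stimulated with 5 nM dexamethasone (final) alongside test compounds for 18 h.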

Row | SMILES | outcome [1] | outcome [2] | outcome [3] | outcome [4] | outcome [5] | outcome [6] | outcome [7] | outcome [8] | outcome [9] | Potency [10] | fluorescence, % of fluorescein [1] | fluorescence, % of fluorescent control [2] | activity change [3] | fluorescence, % of fluorescent control [4] | fluorescence, % of Rose Bengal [5] | fluorescence, % of fluorescent control [6] | fluorescence, % of fluorescein control [7] | fluorescence, % of fluorescent control [8]
1 | CCCCc1c(C)nc(NCC)[nH]c1=O | inactive | inactive | inactive | inactive | inactive | inactive | inactive | inactive | inactive | inactive | – | – | – | – | – | – | – | –
2 | CNCC(=O)c1ccc(O)c(O)c1 | inactive | inactive | inactive | inactive | inactive | inactive | inactive | inactive | inactive | inactive | – | – | – | – | – | – | – | –
3 | C=C(C)CN(CC)c1c([N+](=O)[O-])cc(C(F)(F)F)cc1[N+](=O)[O-] | inactive | inactive | inactive | inactive | inactive | inactive | inactive | inactive | inactive | inactive | – | – | – | – | – | – | – | –
4 | CC1CCC(=O)O1 (stereo not given) | inactive | inactive | inactive | inactive | inactive | inactive | inactive | inactive | inactive | inactive | – | – | – | – | – | – | – | –
5 | O=C(CCCN1CCC(n2c(=O)[nH]c3ccccc32)CC1)c1ccc(F)cc1 | – | – | – | – | – | – | – | – | inactive | inactive | 0.0703% [at 18.6 µM] | 0.0625% [at 18.6 µM] | -0.0154% [at 18.6 µM] | -0.0219% [at 18.6 µM] | 0.463% [at 18.6 µM] | -0.0144% [at 18.6 µM] | 0.027% [at 18.6 µM] | 0.0395% [at 18.6 µM]
6 | COc1cc(OC)nc(NC(=O)NS(=O)(=O)c2ncccc2OCC(F)(F)F)n1 | inactive | inactive | inactive | inactive | inactive | inactive | inactive | inactive | inactive | inactive | – | – | – | – | – | – | – | –
7 | O=C(NCO)NCO | inactive | inactive | inactive | inactive | inactive | inactive | inactive | inactive | inactive | inactive | – | – | – | – | – | – | – | –
8 | CNC(=O)O/N=C(\C)SC | inactive | inactive | inactive | inactive | inactive | inactive | inactive | inactive | inactive | inactive | – | – | – | – | – | – | – | –
9 | Cc1ncc(CNC(=O)N(CCCl)N=O)c(N)n1 | inactive | inactive | inactive | inactive | inactive | inactive | inactive | inactive | inactive | inactive | – | – | – | – | – | – | – | –
10 | C[C@]1(O)CC[C@H]2[C@@H]3CCC4=CC(=O)CC[C@]4(C)[C@@]3(F)[C@@H](O)C[C@@]21C | inactive | inactive | inactive | inactive | inactive | inactive | inactive | inactive | inactive | 1.51 µM (active) and 620 nM (active) | – | – | – | – | – | – | – | –
11 | O=C(Nc1ccccc1)c1ccccc1I | inactive | inactive | inactive | inactive | inactive | inactive | inactive | inactive | inactive | inactive | – | – | – | – | – | – | – | –
12 | ClCC(Cl)(Cl)Cl | inactive | inactive | inactive | inactive | inactive | inactive | inactive | inactive | inactive | inactive | – | – | – | – | – | – | – | –
13 | O=S(=O)(O)C(F)(F)C(F)(F)C(F)(F)C(F)(F)C(F)(F)C(F)(F)F | inactive | inactive | inactive | inactive | inactive | inactive | inactive | inactive | inactive | inactive | – | – | – | – | – | – | – | –
14 | CCC(Cl)[N+](=O)[O-] (stereo not given) | inactive | inactive | inactive | inactive | inactive | inactive | inactive | inactive | inactive | inactive | – | – | – | – | – | – | – | –
15 | CC(C)CC(N(C)C)C1(c2ccc(Cl)cc2)CCC1 (stereo not given) | inactive | inactive | inactive | inactive | inactive | inactive | inactive | inactive | inactive | inactive | – | – | – | – | – | – | – | –
16 | COC(=O)C(c1ccccc1)C1CCCCN1 (stereo not given) | inactive | inactive | inactive | inactive | inactive | inactive | inactive | inactive | inactive | inactive | – | – | – | – | – | – | – | –
17 | CC(=O)Nc1cc([As](=O)(O)O)ccc1O | inactive | inactive | inactive | inactive | inactive | inactive | inactive | inactive | inactive | inactive | – | – | – | – | – | – | – | –
18 | CC(=O)C(Cl)Cl | inactive | inactive | inactive | inactive | inactive | inactive | inactive | inactive | inactive | inactive | – | – | – | – | – | – | – | –
19 | CCNc1nc(NC(C)C)nc(OC)n1 | inactive | inactive | inactive | inactive | inactive | inactive | inactive | inactive | inactive | inactive | – | – | – | – | – | – | – | –
20 | Cc1cnc[nH]1 | inactive | inactive | inactive | inactive | inactive | inactive | inactive | inactive | inactive | inactive | – | – | – | – | – | – | – | –
21 | CC1CCCCC1NC(=O)Nc1ccccc1 (stereo not given) | inactive | inactive | inactive | inactive | inactive | inactive | inactive | inactive | inactive | inactive | – | – | – | – | – | – | – | –
22 | CCN(CC)c1nc(C)cc(OP(=S)(OC)OC)n1 | inactive | inactive | inactive | inactive | inactive | inactive | inactive | inactive | inactive | inactive | – | – | – | – | – | – | – | –
23 | CC(=O)CC(c1ccc(Cl)cc1)c1c(O)c2ccccc2oc1=O (stereo not given) | inactive | inactive | inactive | inactive | inactive | inactive | inactive | inactive | inactive | inactive | – | – | – | – | – | – | – | –
24 | CCCCc1ccc(O)cc1 | inactive | inactive | inactive | inactive | inactive | inactive | inactive | inactive | inactive | inactive | – | – | – | – | – | – | – | –
